Hits are enriched below; roughly 7.4% of the tested compounds scored in any of these assays.
FLuc modulator: counter-screen for miR-21 project: firefly luciferase inhibitors or activators | purified FLuc, Km substrates, luminescence inhibition | P08659 | 6.9% of 360,000 active | Potency, µM (highest dose often 57.5 µM), hits mostly inhibitors; further: nearly all actives have a fitted effect of over 55% in size
Target sequence (P08659 whole entry, looked up): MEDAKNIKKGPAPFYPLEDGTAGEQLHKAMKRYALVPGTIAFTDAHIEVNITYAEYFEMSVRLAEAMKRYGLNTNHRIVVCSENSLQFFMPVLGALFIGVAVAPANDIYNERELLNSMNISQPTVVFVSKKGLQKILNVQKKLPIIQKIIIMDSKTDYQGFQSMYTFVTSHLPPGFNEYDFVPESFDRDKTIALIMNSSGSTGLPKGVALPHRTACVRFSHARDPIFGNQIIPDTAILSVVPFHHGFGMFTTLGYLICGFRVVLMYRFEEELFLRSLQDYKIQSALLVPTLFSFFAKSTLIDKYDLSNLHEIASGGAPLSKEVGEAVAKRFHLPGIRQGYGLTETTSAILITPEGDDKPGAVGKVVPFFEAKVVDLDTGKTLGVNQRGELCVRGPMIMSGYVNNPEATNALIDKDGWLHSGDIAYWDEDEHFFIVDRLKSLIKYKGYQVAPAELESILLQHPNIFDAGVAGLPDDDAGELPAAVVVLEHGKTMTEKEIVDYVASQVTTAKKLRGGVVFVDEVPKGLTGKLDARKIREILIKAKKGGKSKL
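Purified P. pyralis luciferase (10nM final) with 10uM D-luciferin and 10uM ATP (Km levels) in 50mM Tris acetate pH 7.5, 10mM Mg acetate, 0.01% Tween-20, 0.05% BSA; qHTS 6-point titration, ~60 µM downward; luminescence read.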
ELG1 genotox: genotoxicity induction in ELG1-luciferase HEK293T cells. AID 504466. 1.3% of 330,000 active. Potency, µM (doses to about 46 µM), hits mostly activators. HEK293T ELG1-luciferase reporter, luminescence, 16 h; further: nearly all actives have a fitted effect of over 60% in size
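Genotoxic stress is detected as increased luminescence from luciferase-tagged ELG1 in HEK293T cells, measured with ONE-Glo after a 16 hr treatment at 37 °C.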
SMN2 splice up: SMN2 splice variant enhancement | HEK293 SMN2-luciferase splicing reporter, luminescence, 30-36 h | Potency, µM (doses to about 46.1 µM), actives largely listed as activators | 2.8% of 210,000 active; further: nearly all actives have a fitted effect of over 55% in size
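qHTS luciferase splicing reporter: luminescence rises when SMN2 exon 7 is included in transfected HEK293 cells. Compound exposure lasted 30-36 h at 37C, with 4.5 mM final sodium butyrate as control, followed by a ONE-Glo read.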
NPC1 prom act: activates the NPC1 promoter; Huh7 NPC1 promoter luciferase reporter, 24 h; Potency, µM (series often up to 9.22 µM), hits mostly activators; 2.4% of 320,000 active; further: nearly all actives have a fitted effect of over 60% in size
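NPC1 promoter–luciferase Huh7 cells; 24 h compound; luminescence.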
Rab9 prom act: Rab9 promoter activation; Huh7 Rab9 promoter-luciferase reporter, luminescence, 24 h; 2.8% of 320,000 active; Potency, µM (top dose mostly 9.22 µM), actives largely listed as activators; further: nearly all actives have a fitted effect of over 60% in size
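Huh7 cells stably carrying a Rab9 promoter-luciferase reporter, 1500 cells per well in OP-MEM I with 10% FBS, treated with compound 24 hours at 37C. Luciferase activity read by luminescence after 10 minutes with Amplite reagent.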
Numbers stand for hits; - = inactive; ? = inconclusive; . = not tested or not shown; [ ] = another dose, or the depositor's remark. The call rests on the fitted dose curve; in most records, active means well fitted curve in the direction sought with a large enough effect; inconclusive means small, poorly fitted or top-dose-only effect, or another doubt; inactive means no such curve, though single readings can be large; an effect the other way counts as inactive or inconclusive.

SMILES	FLuc modulator	ELG1 genotox	SMN2 splice up	NPC1 prom act	Rab9 prom act
N#Cc1nc(-c2cccc3ccccc23)oc1NCC1CCCO1 (stereo not drawn)	12µM	?	.	-	-
COc1cc(OC)c(NC(=O)c2ccccc2F)cc1Cl	?	-	-	-	-
O=C(c1ccc2c(c1)OCO2)n1nnc2ccccc21	6.75µM	-	-	-	-
CN1C(=O)/C(=C/c2ccccc2Cl)Sc2ccc(C(=O)N3CCCC3)cc21	?	-[9.26 µM]	.	-	-
CNS(=O)(=O)c1cc(Nc2ncnc3sccc23)ccc1C	?	-	.	-	-
CC(=O)N1CCC(=NNc2nc3ccccc3[nH]2)CC1	?	-	?	-	-
O=[N+]([O-])c1cccc(-c2noc(COc3ccccc3)n2)c1	?	-	-	-	-
COC(=O)c1ccc(NC(=O)c2cccc(NC(=O)c3ccco3)c2)cc1	-	-	.	-	-
COc1cc(CN2CCc3nc(Nc4ccc5c(c4)OCCO5)ncc3C2)cc(OC)c1OC	15µM	.	.	.	.
C/C(=N/OCO/N=C(/C)c1ccc(F)cc1)c1ccc(F)cc1	-	-	8.9µM	-	-
Cc1ccc2c(Cl)c(C(=O)NCCc3ccccc3)sc2c1	6.01µM	?	15.8µM	3.55µM	2.51µM
COc1ccc(N/C=C/C(=O)c2ccc(OC)c(OC)c2)cc1	2.4µM	-	.	-	-
O=C(COC(=O)CSc1ccc([N+](=O)[O-])cc1)NCCC1=CCCCC1	-	-	.	-	-
CC(=O)Nc1ccc(N/C=C2/CCCC2=O)cc1	-	-	.	-	-
O=C(c1cc(-c2cccs2)on1)N1CCN(c2ccc(F)cc2)CC1	24µM	-	-	-	-
O=Cc1cc(N=Nc2cccc(C(=O)O)c2)ccc1O	11µM	-	-	?	?
CN(C)c1ccc(/C=N/N=C2/NC(=O)/C(=C/c3ccc([N+](=O)[O-])cc3)S2)cc1	0.11µM	-	-	?	?
O=C(Nc1cccc(S(=O)(=O)N2CCOCC2)c1)C1=NN(c2ccccc2)C(=O)CC1	-	-	.	-	-
O=C(NCC1COc2ccccc2O1)c1ccc(Cl)cc1 (stereo not drawn)	7.6µM	12µM	14µM	3.5µM	2.5µM
Nc1cc(-c2ccc(Br)cc2)nc2cc(-c3ccccc3)nn12	?	-	-	-	-
O=C(NC(Cc1ccccc1)C(=O)N1CCCCC1)c1ccccc1 (stereo not drawn)	-	-	.	-	-
COCCN=C1NN=C(c2ccc(NC(C)=O)cc2)CS1	-	-	-	-	-
Cc1cccnc1NC(=O)NC(=O)c1ccc(C(C)(C)C)s1	5.4µM	?	.	?	2.2µM
CSCCC(NC(=O)c1ccc(C(C)(C)C)cc1)C(=O)OCC(=O)N1CCCC1=O (stereo not drawn)	21µM	-	.	-	-
COc1cccc(/C=C2/C(=O)NN(c3ccc(C)c(C)c3)C2=O)c1	?	-	.	-	-
SMILES	FLuc modulator	ELG1 genotox	SMN2 splice up	NPC1 prom act	Rab9 prom act
COc1ccc(C(=O)Nc2cccc(C(C)=O)c2)cc1OC	?	-	-	-	-
O=C(CCNS(=O)(=O)c1ccc2c(c1)CCCC(=O)N2)NCc1ccccc1Cl	-	.	.	.	.
COc1cc(/C=N/NC(=O)c2ccc(C)nc2)cc([N+](=O)[O-])c1O	21µM	-	-	-	-
Cc1cc(C)n2nc(-c3ccsc3-n3c(C)ccc3C)cc2n1	-	-	-	-	-
Cc1ccc(/C=C2/SC(=O)NC2=S)o1	27µM	-	-	-	-
Cc1ccc(C(=O)Nc2nnc(S(=O)(=O)N3CCOCC3)s2)cc1	-	-	.	-	?
C/C(=N/NC(=O)c1ccc(Br)o1)c1cccs1	17µM	9.2µM	.	2.5µM	4µM
COc1ccc(Cl)cc1S(=O)(=O)Nc1cccc(-c2ccc(N3CCOCC3)nn2)c1	19µM	.	.	.	.
CCCN(C(=O)COc1ccc(Cl)cc1Cl)c1c(N)n(Cc2ccccc2)c(=O)[nH]c1=O	-	-	-	-	-
O=C(CSc1ncn(-c2ccccc2)n1)c1cccs1	7.6µM	?	?	2.8µM	1.4µM
COC(=O)c1ccccc1NC(=O)Nc1ccc(Br)cn1	-	-	?	-	-
CCOC(=O)C1=C(COC(=O)CNC(=O)c2ccc(Cl)cc2Cl)NC(=O)NC1C (stereo not drawn)	-	-	.	-	-
COc1cc(NCCC(=O)c2cccs2)c(OC)cc1Cl	-	-	-	-	-
COC1=C(Nc2ccc(C)cc2)C(=O)c2ccccc2C1=O	16.9µM	-	?	?	?
Cc1ccc(CNc2ccc3c(c2)OCO3)c(C)c1	21µM	.	-	.	.
